Test results: publication PMC11062922 (Nature Chemical Biology, 2023)
Read-outs that look alike come from different tables or passages of the source.

Experiments:
Design in all cases: species or system human, MV4-11 + K-562 + COLO205 + SK-N-BE2 + OVCAR-8
[1] = test system: CIT; conditions: read-out: apparent Kd, n = 1
[2] = test system: AXL; conditions: read-out: apparent Kd; compound concentrations: 100 nM and 1000 nM (sheet 'Samples'), CATDS: 1.0312125146775999E-2; n = 1
[3] = test system: CDC42BPA; conditions: read-out: apparent Kd, n = 1
[4] = test system: CDC42BPG; conditions: read-out: apparent Kd, n = 1
[5] = test system: CDK2; conditions: read-out: apparent Kd; compound concentrations: 100 nM and 1000 nM (sheet 'Samples'), CATDS: 8.3972230361842193E-3; n = 1
[6] = test system: LYN; conditions: read-out: apparent Kd; compound concentrations: 100 nM and 1000 nM (sheet 'Samples'), CATDS: 7.0851480794777598E-3; n = 1
[7] = test system: PDGFRB; conditions: read-out: apparent Kd, compound concentrations: 100 nM and 1000 nM (sheet 'Samples'), n = 1
[8] = test system: PIK3CG; conditions: read-out: apparent Kd, n = 1
[9] = test system: PKN2; conditions: read-out: apparent Kd, n = 1
[10] = test system: ROCK1; conditions: read-out: apparent Kd; compound concentrations: 100 nM and 1000 nM (sheet 'Samples'), CATDS: 7.59809178232565E-3; n = 1
[11] = test system: TGFBR2; conditions: read-out: apparent Kd, n = 1
[12] = test system: CDK9; conditions: read-out: apparent Kd, n = 1
[13] = test system: ULK1; conditions: read-out: apparent Kd; compound concentrations:100 nM and 1000 nM (sheet 'Samples'); n = 1
[14] = test system: PRKG1; conditions: read-out: apparent Kd; compound concentrations:100 nM and 1000 nM (sheet 'Samples'); n = 1
[15] = test system: MTOR; conditions: read-out: apparent Kd; compound concentrations:100 nM and 1000 nM (sheet 'Samples'); n = 1
[16] = compound concentrations:100 nM and 1000 nM (sheet 'Samples')

COc1cccc2c(-c3ccncc3)c(-c3ccc(F)cc3)nn12 [GW468513X]
potency estimated from few doses ([1]; compound concentrations: 100 nM and 1000 nM (sheet 'Samples'), CATDS: 4.9718513038834899E-2): 539 nM

O=C(O)C(F)(F)F.O=C(O)C(F)(F)F.O=c1[nH]ccc2nc(N[C@@H]3CCCNC3)nc(Nc3ccc(S(=O)(=O)N4CCOCC4)cc3)c12.O=c1[nH]ccc2nc(N[C@@H]3CCCNC3)nc(Nc3ccc(S(=O)(=O)N4CCOCC4)cc3)c12 [GSK2177277A]
potency estimated from few doses [2]: 251 nM
potency estimated from few doses ([3]; compound concentrations: 100 nM and 1000 nM (sheet 'Samples'), CATDS: 6.6693958930569E-3): 1260 nM
potency estimated from few doses ([4]; compound concentrations: 100 nM and 1000 nM (sheet 'Samples'), CATDS: 1.3688403769646499E-2): 119 nM
potency estimated from few doses [5]: 481 nM
potency estimated from few doses [6]: 942 nM
potency estimated from few doses ([7]; CATDS: 3.6594692875912202E-2): 18.3 nM
potency estimated from few doses ([8]; compound concentrations: 100 nM and 1000 nM (sheet 'Samples'), CATDS: 7.6571772064284397E-3): 679 nM
potency estimated from few doses ([9]; compound concentrations: 100 nM and 1000 nM (sheet 'Samples'), CATDS: 1.4426641074697899E-2): 105 nM
potency estimated from few doses [10]: 700 nM

Cc1n[nH]c2cc(Nc3ccnc(Nc4cccc(CN5CCOCC5)c4)n3)ccc12 [GW682569X]
potency estimated from few doses ([11]; compound concentrations: 100 nM and 1000 nM (sheet 'Samples'), CATDS: 0.113560287008428): 891 nM

CN(C)CC(O)COc1ccc(Nc2nccc(-c3cnn4nc(N5CCOCC5)ccc34)n2)cc1 (stereo not drawn) [GW767488X]
potency estimated from few doses [12, 16]: 534 nM
potency estimated from few doses [1, 16]: 998 nM
potency estimated from few doses [11, 16]: 215 nM
potency estimated from few doses [13]: 793 nM

COc1cc(Nc2nccc(-c3cnn4ncccc34)n2)cc(OC)c1 [GW801372X]
potency estimated from few doses ([3]; compound concentrations: 100 nM and 1000 nM (sheet 'Samples'), CATDS: 2.2465917361224799E-2): 786 nM
potency estimated from few doses ([12]; compound concentrations: 100 nM and 1000 nM (sheet 'Samples'), CATDS: 4.3233319898636102E-2): 142 nM
potency estimated from few doses ([7]; CATDS: 1.5756503418678101E-2): 3520 nM

CCn1c(-c2nonc2N)nc2c(C#CC(C)(C)O)nc(O[C@@H](CN)c3ccccc3)cc21.O=C(O)C(F)(F)F [GSK1007102B]
potency estimated from few doses [3, 16]: 952 nM
potency estimated from few doses [4, 16]: 191 nM
potency estimated from few doses [1, 16]: 21.1 nM
potency estimated from few doses [9, 16]: 390 nM
potency estimated from few doses [14]: 9.31 nM

O=C(O)C(F)(F)F.O=c1[nH]ccc2nc(N[C@@H]3CCNC3)nc(Nc3cc(Cl)cc(Cl)c3)c12 [GSK2188764A]
potency estimated from few doses [4, 16]: 556 nM

CN(c1ccc(NC(=O)NCCN2CCOCC2)cc1)c1ccnc(Nc2ccc(CS(C)(=O)=O)cc2)n1.Cl [GW830365A]
potency estimated from few doses ([11]; compound concentrations: 100 nM and 1000 nM (sheet 'Samples'), CATDS: 5.51715170179801E-2): 958 nM

CCN(CC)Cc1ccc(Nc2nccc(-c3cnn4ncccc34)n2)cc1 [GW780056X]
potency estimated from few doses ([12]; compound concentrations: 100 nM and 1000 nM (sheet 'Samples'), CATDS: 0.168116243338059): 19.4 nM
potency estimated from few doses ([7]; CATDS: 2.40786043408843E-2): 746 nM

Cc1cccc(Nc2nc(N[C@H]3CCNC3)ncc2C(N)=O)c1.Cl [GSK2197149A]
potency estimated from few doses [15]: 532 nM
potency estimated from few doses [8, 16]: 819 nM
potency estimated from few doses [11, 16]: 1870 nM
